Out of some 91,000 compounds screened, about 40 (0.04%) were called active. Rule as the data show it: active = activation above about 37%; inactive = the rest. Not all results are given here.
target: Bifunctional epoxide hydrolase 2 (Homo sapiens) (UniProt P34913); assay: sEH enzyme activity enhancers – biochemical, human sEH, primary screen (AID 717); settings: purified human sEH enzymatic activity, activator screen; at 2 µM; stronger effect = higher value
Sequence (P34913 whole entry, looked up): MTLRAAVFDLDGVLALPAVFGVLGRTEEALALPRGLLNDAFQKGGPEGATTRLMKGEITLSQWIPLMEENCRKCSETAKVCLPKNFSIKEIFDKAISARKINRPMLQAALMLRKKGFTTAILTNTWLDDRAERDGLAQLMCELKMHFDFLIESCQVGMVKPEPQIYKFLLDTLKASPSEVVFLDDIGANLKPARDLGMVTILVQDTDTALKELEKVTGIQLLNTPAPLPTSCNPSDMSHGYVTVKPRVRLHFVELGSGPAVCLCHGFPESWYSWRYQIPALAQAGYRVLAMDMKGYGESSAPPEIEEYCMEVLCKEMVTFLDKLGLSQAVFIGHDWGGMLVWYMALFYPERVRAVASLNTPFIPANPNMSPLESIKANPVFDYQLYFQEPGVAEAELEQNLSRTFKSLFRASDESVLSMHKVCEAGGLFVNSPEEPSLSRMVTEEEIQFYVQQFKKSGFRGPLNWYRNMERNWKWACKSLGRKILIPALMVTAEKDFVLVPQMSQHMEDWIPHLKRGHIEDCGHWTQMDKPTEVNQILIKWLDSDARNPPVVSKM

activation, inactive:
COc1ccc(C)cc1NC(=O)CCC(=O)Nc1nnc(C(F)(F)F)s1 -15.1%
Cc1nnsc1S(=O)(=O)Cc1ccccc1Cl -3.8%
CCCCNC(=O)c1onc(CSc2cccc(OC)c2)c1C(=O)O 11.8%
CS(=O)(=O)N1CCN(c2ccc(C(=O)NC3C4CC5CC(C4)CC3C5)cc2[N+](=O)[O-])CC1 (configuration not stated) 8.8%
C(=N/N1CCN(c2ccccc2)CC1)/c1cccs1 4.8%
COCCCNC(NC(=O)c1ccc(C)cc1)C(Cl)(Cl)Cl (configuration not stated) 18.3%
CCOC(=O)C1=C(CN2CCc3ccccc32)NC(=O)NC1c1cc(C)ccc1C (configuration not stated) 7.8%
Nc1ccc(-c2sc(N)nc2-c2ccccc2)cc1 10.7%
COCC(C)NC(=O)c1ccc(-n2nc(C(F)(F)F)cc2-c2cccs2)cc1 (configuration not stated) 3.4%
CC(=O)c1cn(CCCCCCCCCCn2cc(C(C)=O)c(=O)[nH]c2=O)c(=O)[nH]c1=O 3.2%
Cc1csc(=NC(=O)c2ccccc2)n1CCO 7.3%
CCc1ccc(C(=O)CSc2nnc(C)c(=O)[nH]2)cc1 -0.4%
CCCn1nnnc1NC(=O)COc1ccc(Cl)cc1C 36.8%
COc1ccccc1CNC(=O)c1ccc(SC)cc1OC 1%
Cc1nn(C)cc1/C=C1\CCC/C(=C\c2cn(C)nc2C)C1=O 11.7%
CCN(CC)c1nc(-c2ccccc2)cc(C(F)(F)F)c1C#N 30.7%
Nc1c(-c2cccc(Cl)c2)cnn1-c1cccc([N+](=O)[O-])c1 0.1%
O=c1c2ccccc2c(-c2ccc(Br)cc2)nn1Cc1ccccc1 -4.3%
O=C(COC(=O)c1ccccc1NC(=O)c1ccco1)Nc1ccc2c(c1)OC(F)(F)O2 -28.9%
CCCCNCc1ccc(SC)cc1 -8.5%
NC(=O)N1CCCC1C(=O)Nc1ccc(Cl)c(Cl)c1 (configuration not stated) -4.5%
CCCCNC(=O)CSc1nc2ccc(NC(=O)CSc3nnc(COc4ccccc4C)n3C)cc2s1 -88.3%
Cc1cc(C(=O)OCC(=O)Nc2ccc(F)c(F)c2)c(C)o1 -9.4%
COc1ccc(CCNC(=S)NC(=O)/C=C/c2ccc(C)cc2)cc1OC 3.7%
CC1=NN(Cc2ccccc2)C(=O)/C1=C/c1ccc(N(C)C)cc1 4.2%
CCn1cc(C(=O)N/N=C(/C)c2ccc(F)cc2)c(=O)c2cc(F)c(N3CCCC3)cc21 11.6%
COc1ccc(NS(=O)(=O)c2ccc(NC(=S)NC(=O)CC(C)C)cc2)cc1 1.9%
O=C(NCCCN1CCOCC1)c1cc2c(s1)CCC2 -5.4%
O=C(CN1C(=O)NC(Cc2ccccc2)(Cc2ccccc2)C1=O)NCC1CCCCC1 11.9%
O=C(OCN1C(=O)c2ccccc2C1=O)/C(=C\c1ccco1)NC(=O)c1ccccc1 -78.7%
COC(=O)CNC(=O)c1ccccc1[N+](=O)[O-] 18.9%
CCOc1ccc(C(CCc2ccccc2)NC(=O)c2ccc(OC)c(OC)c2)cc1OCC (configuration not stated) 23.3%
CC(CNc1ccc([N+](=O)[O-])cc1)NC(=O)c1ccccc1Br (configuration not stated) 5%
C=CCn1c(-c2ccc(Cl)cc2)ccc(C#N)c1=O 2.9%
COc1ccc2c(c1)SC(C)CC2=O (configuration not stated) 13.9%
CC1(C)CC(=O)C(C=NCCN2CCN(C(=S)Nc3cccc(Cl)c3)CC2)=C(O)C1 -11.3%
Cc1ccc(-c2csc(N(Cc3ccco3)C(=O)c3cccs3)n2)cc1 11.6%
CCOC(=O)NNC(=O)c1ccc(Cl)cc1 0.5%
CC(Oc1ccc(Cl)cc1Cl)C(=O)/C=C/N(C)C (configuration not stated) -10%
COc1ccc(/C=N/Nc2nc3ccccc3c(=O)[nH]2)cc1 10%
O=[N+]([O-])c1ccc(NCCCN2CCOCC2)c(Cl)c1 -17.1%
Clc1ccc(-n2nnnc2CN2CCCCC2)cc1Cl -4%
C=CCOC(=O)C1=C(C)NC(C)=C(C(=O)OCC=C)C1c1cccs1 8.4%
COc1ccc(-c2cc(C(=O)n3cnc4ccccc43)c3ccccc3n2)cc1 11.7%
COc1cc(C(=O)N2CCN(C/C=C/c3ccccc3)CC2)cc(OC)c1C 11.7%
CCCCNC(=S)NNC(=O)c1cc(C)on1 -1.6%
CN(CC#CCC(c1ccccc1)c1ccccc1)C(C)(C)C -4.2%
CC(C)(C)c1cc2cccnc2n1Cc1ccccc1 -9.8%
COc1cc(C2C(C(=O)OCCC#N)=C(C)NC3=C2S(=O)(=O)c2ccccc23)cc(OC)c1OC (configuration not stated) -9%
c1ccc(CSc2ncnc3c2sc2nc(N4CCOCC4)c4c(c23)CCCC4)cc1 -8.4%
c1cnc(Nc2nc(-c3ccc4ccccc4c3)cs2)nc1 9.6%
c1ccc2c(CSCc3nc4ccccc4[nH]3)cccc2c1 -10.8%
CCOC(=O)c1c(NC(=O)c2ccc(N3CCOCC3)c([N+](=O)[O-])c2)sc(C)c1C -11.3%
O=C(CN1CCN(S(=O)(=O)c2ccc(Cl)s2)CC1)NCc1ccc(Cl)cc1 0.3%
COc1ccc(C(=S)Nc2ccccc2)cc1 -3.8%
Cc1nn(-c2ccccc2)c(Cl)c1C(=O)Nc1ccccc1 2%
O=C(CNC(=O)c1cc2c(s1)CCC2)Nc1ccccc1Br -12.2%
CCNC(=S)N1CCN(C(=O)c2ccco2)CC1 1%
COc1cc(/C=N/O)cc(Br)c1OS(=O)(=O)c1ccc(C)cc1 12.9%
CCOC(=O)COc1cc(OCC(=O)OCC)c2c(=O)cc(-c3ccccc3)oc2c1 15.3%
Cc1ccc(C(=O)NNC(=O)OC(C)(C)C)c(Cl)c1 2%
Cc1ccc(NC(=S)N/N=C2/CCCc3c(C)cc(C)cc32)cc1 9.9%

Source: PubChem BioAssay AID717 (Columbia University Molecular Screening Center, 2007)
